# From PMC8384837, “Expanding the binding specificity for RNA recognition by a PUF domain”
# Where a chain is given by its changes, count along the chain named.
# Columns and labels:
# Assay in all cases: yeast three-hybrid, YBZ-1, SC-Leu-His + 0.5 mM 3-AT, 4 days
# Details in all cases: tags: N-Gal4 AD-HA kept; label: inside an RPR1-promoter hybrid RNA with tandem MS2 sites; ssRNA
# PUM1 PUF domain R3-ARA = PUM1 PUF domain R3-ARA (Homo sapiens, UniProt Q14671 828-1176, C935A;Q939A)
# In short: (§1)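 Pumilio-1 PUF domain libraries, randomized at the three base-contacting residues of each repeat, were co-expressed with matching RNA elements from a centromeric plasmid in strain YBZ-1, which carries a LexA–MS2 coat fusion and a HIS3 reporter. Transformants grew for four days on SC-Leu (input) or on SC-Leu-His + 0.5 mM 3-AT (selection), and the repeat regions were PCR-amplified and Illumina-sequenced. The interaction score is the log change in variant frequency from input to selection. That logarithm is base 2, with a pseudocount of 1 where a variant was absent.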
# PUM1 PUF domain R4-SNL = PUM1 PUF domain R4-SNL (Homo sapiens, UniProt Q14671 828-1176, N971S;H972N;Q975L)
# In short: as §1
# PUM1 PUF domain R6-GFQ = biological target: T1, PUM1 PUF domain R6-GFQ (Homo sapiens, UniProt Q14671 828-1176, N1043G;Y1044F)
# T1 sequence: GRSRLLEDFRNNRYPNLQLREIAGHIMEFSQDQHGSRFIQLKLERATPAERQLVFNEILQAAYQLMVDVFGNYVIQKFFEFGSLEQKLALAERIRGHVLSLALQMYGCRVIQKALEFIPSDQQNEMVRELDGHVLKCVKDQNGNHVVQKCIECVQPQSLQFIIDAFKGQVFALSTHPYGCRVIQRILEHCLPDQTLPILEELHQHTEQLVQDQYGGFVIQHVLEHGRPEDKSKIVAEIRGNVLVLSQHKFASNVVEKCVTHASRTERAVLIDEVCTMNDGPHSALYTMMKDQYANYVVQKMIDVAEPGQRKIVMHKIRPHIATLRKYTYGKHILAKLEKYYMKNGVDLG
# In short: as §1
# PUM1 PUF domain R6-CYV = biological target: T2, PUM1 PUF domain R6-CYV (Homo sapiens, UniProt Q14671 828-1176, N1043C;Q1047V)
# T2 sequence: T1 sequence with G216C, F217Y, Q220V
# In short: as §1
# PUM1 PUF domain R6-GHS = biological target: T3, PUM1 PUF domain R6-GHS (Homo sapiens, UniProt Q14671 828-1176, N1043G;Y1044H;Q1047S)
# T3 sequence: T1 sequence with F217H, Q220S
# In short: as §1
# PUM1 PUF domain R1-QWR = PUM1 PUF domain R1-QWR (Homo sapiens, UniProt Q14671 828-1176, S863Q;R864W;Q867R)
# In short: as §1
# PUM1 PUF domain R1-NWS = PUM1 PUF domain R1-NWS (Homo sapiens, UniProt Q14671 828-1176, S863N;R864W;Q867S)
# In short: as §1
# PUM1 PUF domain R1-QVK = PUM1 PUF domain R1-QVK (Homo sapiens, UniProt Q14671 828-1176, S863Q;R864V;Q867K)
# In short: as §1
# PUM1 PUF domain R4-EYM = PUM1 PUF domain R4-EYM (Homo sapiens, UniProt Q14671 828-1176, N971E;H972Y;Q975M)
# In short: as §1
# PUM1 PUF domain R5-NRV = PUM1 PUF domain R5-NRV (Homo sapiens, UniProt Q14671 828-1176, C1007N;Q1011V)
# In short: as §1
# PUM1 PUF domain R5-RMR = PUM1 PUF domain R5-RMR (Homo sapiens, UniProt Q14671 828-1176, C1007R;R1008M;Q1011R)
# In short: as §1
# PUM1 PUF domain R5-KAS = PUM1 PUF domain R5-KAS (Homo sapiens, UniProt Q14671 828-1176, C1007K;R1008A;Q1011S)
# In short: as §1
# PUM1 PUF domain R8-RWE = PUM1 PUF domain R8-RWE (Homo sapiens, UniProt Q14671 828-1176, N1122R;Y1123W;Q1126E)
# In short: as §1
# PUM1 PUF domain R8-KKV = PUM1 PUF domain R8-KKV (Homo sapiens, UniProt Q14671 828-1176, N1122K;Y1123K;Q1126V)
# In short: as §1
# PUM1 PUF domain R8-VYK = PUM1 PUF domain R8-VYK (Homo sapiens, UniProt Q14671 828-1176, N1122V;Q1126K)
# In short: as §1
# PUM1 PUF domain R7-KRV = PUM1 PUF domain R7-KRV (Homo sapiens, UniProt Q14671 828-1176, S1079K;N1080R;E1083V)
# In short: as §1
# PUM1 PUF domain R4-MPH = PUM1 PUF domain R4-MPH (Homo sapiens, UniProt Q14671 828-1176, N971M;H972P;Q975H)
# In short: as §1
# PUM1 PUF domain R6-TWK = biological target: T4, PUM1 PUF domain R6-TWK (Homo sapiens, UniProt Q14671 828-1176, N1043T;Y1044W;Q1047K)
# T4 sequence: T1 sequence with G216T, F217W, Q220K
# In short: as §1
# PUM1 PUF domain R3-VYF = PUM1 PUF domain R3-VYF (Homo sapiens, UniProt Q14671 828-1176, C935V;R936Y;Q939F)
# In short: as §1
# PUM1 PUF domain R3-RAP = PUM1 PUF domain R3-RAP (Homo sapiens, UniProt Q14671 828-1176, C935R;R936A;Q939P)
# In short: as §1
sequence,measurement,setting,value
GGCUAGAACUAGUGGAUCCCCCGGCGCCCGGCGGCUCGAGCCCGGGUAAGUGUAAGUAGUCUGCAUGCCGCCGGGCGCCAUGCCUGCAGGUCGACUCUAGAAAACAUG,binding signal,PUM1 PUF domain R3-ARA,1.03 log2 enrichment (interaction score)
GGCUAGAACUAGUGGAUCCCCCGGCGCCCGGCGGCUCGAGCCCGGGUAAGUGUAUAUAGUCUGCAUGCCGCCGGGCGCCAUGCCUGCAGGUCGACUCUAGAAAACAUG,binding signal,PUM1 PUF domain R4-SNL,4.22 log2 enrichment (interaction score)
GGCUAGAACUAGUGGAUCCCCCGGCGCCCGGCGGCUCGAGCCCGGGUAAGUGAAAAUAGUCUGCAUGCCGCCGGGCGCCAUGCCUGCAGGUCGACUCUAGAAAACAUG,binding signal,PUM1 PUF domain R6-GFQ,0.48 log2 enrichment (interaction score)
same,binding signal,PUM1 PUF domain R6-CYV,3.61 log2 enrichment (interaction score)
same,binding signal,PUM1 PUF domain R6-GHS,2.5 log2 enrichment (interaction score)
GGCUAGAACUAGUGGAUCCCCCGGCGCCCGGCGGCUCGAGCCCGGGUAAGUGUAAAUUGUCUGCAUGCCGCCGGGCGCCAUGCCUGCAGGUCGACUCUAGAAAACAUG,binding signal,PUM1 PUF domain R1-QWR,3.12 log2 enrichment (interaction score)
same,binding signal,PUM1 PUF domain R1-NWS,5.3 log2 enrichment (interaction score)
same,binding signal,PUM1 PUF domain R1-QVK,0.46 log2 enrichment (interaction score)
GGCUAGAACUAGUGGAUCCCCCGGCGCCCGGCGGCUCGAGCCCGGGUAAGUGUACAUAGUCUGCAUGCCGCCGGGCGCCAUGCCUGCAGGUCGACUCUAGAAAACAUG,binding signal,PUM1 PUF domain R4-SNL,1.34 log2 enrichment (interaction score)
same,binding signal,PUM1 PUF domain R4-EYM,2.59 log2 enrichment (interaction score)
GGCUAGAACUAGUGGAUCCCCCGGCGCCCGGCGGCUCGAGCCCGGGUAAGUGUGAAUAGUCUGCAUGCCGCCGGGCGCCAUGCCUGCAGGUCGACUCUAGAAAACAUG,binding signal,PUM1 PUF domain R5-NRV,2.59 log2 enrichment (interaction score)
GGCUAGAACUAGUGGAUCCCCCGGCGCCCGGCGGCUCGAGCCCGGGUAAGUGUCAAUAGUCUGCAUGCCGCCGGGCGCCAUGCCUGCAGGUCGACUCUAGAAAACAUG,binding signal,PUM1 PUF domain R5-RMR,3.2 log2 enrichment (interaction score)
same,binding signal,PUM1 PUF domain R5-KAS,3.47 log2 enrichment (interaction score)
GGCUAGAACUAGUGGAUCCCCCGGCGCCCGGCGGCUCGAGCCCGGGUAAGUGUUAAUAGUCUGCAUGCCGCCGGGCGCCAUGCCUGCAGGUCGACUCUAGAAAACAUG,binding signal,PUM1 PUF domain R5-RMR,2.49 log2 enrichment (interaction score)
same,binding signal,PUM1 PUF domain R5-KAS,5.33 log2 enrichment (interaction score)
GGCUAGAACUAGUGGAUCCCCCGGCGCCCGGCGGCUCGAGCCCGGGUAAGCGUAAAUAGUCUGCAUGCCGCCGGGCGCCAUGCCUGCAGGUCGACUCUAGAAAACAUG,binding signal,PUM1 PUF domain R8-RWE,4.69 log2 enrichment (interaction score)
same,binding signal,PUM1 PUF domain R8-KKV,2.53 log2 enrichment (interaction score)
same,binding signal,PUM1 PUF domain R8-VYK,4.78 log2 enrichment (interaction score)
GGCUAGAACUAGUGGAUCCCCCGGCGCCCGGCGGCUCGAGCCCGGGUAAGUGUAAAUCGUCUGCAUGCCGCCGGGCGCCAUGCCUGCAGGUCGACUCUAGAAAACAUG,binding signal,PUM1 PUF domain R1-QWR,8.29 log2 enrichment (interaction score)
same,binding signal,PUM1 PUF domain R1-QVK,2.91 log2 enrichment (interaction score)
GGCUAGAACUAGUGGAUCCCCCGGCGCCCGGCGGCUCGAGCCCGGGUAAGUCUAAAUAGUCUGCAUGCCGCCGGGCGCCAUGCCUGCAGGUCGACUCUAGAAAACAUG,binding signal,PUM1 PUF domain R7-KRV,5.35 log2 enrichment (interaction score)
GGCUAGAACUAGUGGAUCCCCCGGCGCCCGGCGGCUCGAGCCCGGGUAAGUGUAAAUAGUCUGCAUGCCGCCGGGCGCCAUGCCUGCAGGUCGACUCUAGAAAACAUG,binding signal,PUM1 PUF domain R4-MPH,3.32 log2 enrichment (interaction score)
same,binding signal,PUM1 PUF domain R6-GFQ,6.29 log2 enrichment (interaction score)
same,binding signal,PUM1 PUF domain R8-RWE,3.03 log2 enrichment (interaction score)
same,binding signal,PUM1 PUF domain R6-TWK,2.26 log2 enrichment (interaction score)
same,binding signal,PUM1 PUF domain R5-NRV,2.44 log2 enrichment (interaction score)
same,binding signal,PUM1 PUF domain R6-CYV,0.52 log2 enrichment (interaction score)
same,binding signal,PUM1 PUF domain R4-SNL,2.52 log2 enrichment (interaction score)
same,binding signal,PUM1 PUF domain R3-VYF,5.15 log2 enrichment (interaction score)
same,binding signal,PUM1 PUF domain R6-GHS,0.45 log2 enrichment (interaction score)
same,binding signal,PUM1 PUF domain R3-ARA,3.97 log2 enrichment (interaction score)
GGCUAGAACUAGUGGAUCCCCCGGCGCCCGGCGGCUCGAGCCCGGGUAAGUGUAAUUAGUCUGCAUGCCGCCGGGCGCCAUGCCUGCAGGUCGACUCUAGAAAACAUG,binding signal,PUM1 PUF domain R3-RAP,3.87 log2 enrichment (interaction score)
same,binding signal,PUM1 PUF domain R3-ARA,0.92 log2 enrichment (interaction score)
